# Assay results reported in PubChem BioAssay AID2567 (National Center for Advancing Translational Sciences (NCATS), 2010).
# Inconclusive results are not listed. Entries that show only a call come without a potency. Calls of active or inactive are those of the source. Calls follow the shape of the dose curve; as a rule, active = well fitted antagonist curve with a large enough effect in the main read-out, with a control signal flat; inconclusive = small, poorly fitted or top-dose-only effect; inactive = no such curve, though single readings can be large or run the other way.
# Target: Neuropeptide S receptor (Homo sapiens) (UniProt Q6W5P4)
# Sequence (Q6W5P4 whole entry, looked up): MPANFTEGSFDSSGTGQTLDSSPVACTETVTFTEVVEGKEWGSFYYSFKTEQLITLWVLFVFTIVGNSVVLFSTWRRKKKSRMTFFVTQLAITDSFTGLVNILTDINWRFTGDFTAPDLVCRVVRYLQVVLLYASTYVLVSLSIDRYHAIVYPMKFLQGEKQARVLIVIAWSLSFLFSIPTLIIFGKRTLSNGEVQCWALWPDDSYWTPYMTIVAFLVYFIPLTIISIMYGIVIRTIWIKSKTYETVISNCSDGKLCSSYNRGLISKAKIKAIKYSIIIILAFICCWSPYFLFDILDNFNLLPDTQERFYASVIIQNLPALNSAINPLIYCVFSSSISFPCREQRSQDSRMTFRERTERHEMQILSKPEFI
# Test: Confirmation Concentration-Response Assay for Antagonists of the Neuropeptide S Receptor: Calcium Signal Transduction, SAR for Probe
# Settings: CHO-NPSR cells, NPS-induced calcium fluorescence, FDSS; series mostly up to 19.3 µM
# Summary of the method: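 CHO cells stably expressing human NPSR, loaded with calcium dye; compounds added, then stimulated with NPS (60 nM in stimulation reagent). Fluorescence (Ex 480, Em 520–560 nm) recorded kinetically on FDSS; AC50 from Hill fit.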
row,Structure (SMILES),Potency
1,COc1cccc(C2c3c(ncn(-c4cccc(Br)c4)c3=N)Oc3ccc4ccccc4c32)c1 (stereo unspecified),4.38 µM (active)
2,COc1ccc(C2c3c(n(Cc4ccccc4)cnc3=N)Oc3ccc4ccccc4c32)cc1OC (stereo unspecified),inactive
3,COc1cccc(C2c3c(ncn(-c4ccccc4Br)c3=N)Oc3ccc4ccccc4c32)c1 (stereo unspecified),5.52 µM (active)
4,COc1cccc(C2c3c(ncn(-c4ccc(-c5ccccc5)cc4)c3=N)Oc3ccc4ccccc4c32)c1 (stereo unspecified),inactive
5,CCCCOc1ccc(OCCCN2CCOCC2)cc1,inactive
6,COc1cccc(C2c3c(ncn(-c4ccccn4)c3=N)Oc3ccc4ccccc4c32)c1 (stereo unspecified),5.52 µM (active)
